Records with an inconclusive call do not appear. Calls of active or inactive are those of the source. Calls come from the whole dose curve; as a rule, active = well fitted curve in the direction sought with a large enough effect; inconclusive = small, poorly fitted or top-dose-only effect, or another doubt; inactive = no such curve, though single readings can be large; an effect the other way counts as inactive or inconclusive.
How the values were obtained:
[1] = qHTS of pediatric cancer cell lines to identify multiple opportunities for drug repurposing: Primary screen for SJ-GBM2 cells (AID 1347091); note: potency is the fitted concentration of half-maximal effect
In short: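 Cell viability, CellTiter-Glo luminescence; 500-1,000 cells/well, 8- or 11-point titration, 48 h compound exposure at 37 degrees C, 5% CO2. Controls: DMSO neutral, bortezomib 2.3 µM final as positive.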

[2] = qHTS of pediatric cancer cell lines to identify multiple opportunities for drug repurposing: Primary screen for A673 cells (AID 1347092); note: nearly all actives have a fitted effect of over 45% in size; note: potency is the fitted concentration of half-maximal effect
In short: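 48 h compound exposure, A673, 500-1,000 cells/well, 37 degrees C/5% CO2. MIPE: 11-point, 0.78 nM-46 µM; NPC: 8-point, 0.59 nM-46 µM (final). Readout CellTiter-Glo luminescence after 15 min RT.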

[3] = qHTS of pediatric cancer cell lines to identify multiple opportunities for drug repurposing: Primary screen for SK-N-MC cells (AID 1347093); note: potency is the fitted concentration of half-maximal effect
In short: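 Metabolically active cells were quantified by ATP-dependent luminescence (CellTiter-Glo, 15 min at room temperature) following 48 h treatment. Cells had been plated at 500-1,000 per well and settled for 5 h beforehand.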

[4] = qHTS of pediatric cancer cell lines to identify multiple opportunities for drug repurposing: Primary screen for BT-37 cells (AID 1347094); note: potency is the fitted concentration of half-maximal effect
In short: (§1)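 Following a 5-hour attachment period, cells at 500-1,000/well received compounds and were cultured for 48 hours. CellTiter-Glo was added and luminescence read to estimate viable, metabolically active cells.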

[5] = qHTS of pediatric cancer cell lines to identify multiple opportunities for drug repurposing: Primary screen for NB-EBc1 cells (AID 1347095); note: potency is the fitted concentration of half-maximal effect
In short: as §1

[6] = qHTS of pediatric cancer cell lines to identify multiple opportunities for drug repurposing: Primary screen for Saos-2 cells (AID 1347097); note: nearly all actives have a fitted effect of over 40% in size; note: potency is the fitted concentration of half-maximal effect
In short: as §1

[7] = qHTS of pediatric cancer cell lines to identify multiple opportunities for drug repurposing: Primary screen for SK-N-SH cells (AID 1347098); note: nearly all actives have a fitted effect of over 65% in size; note: potency is the fitted concentration of half-maximal effect
In short: (§2)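 Cells (500-1,000/well) rested 5 h, then received compounds for 48 h; metabolically active cells were measured by CellTiter-Glo luminescence. Final concentrations spanned up to 46 µM (MIPE, 11-point) or 0.59 nM-46 µM (NPC, 8-point) in primary screens, 11-point in follow-ups.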

[8] = qHTS of pediatric cancer cell lines to identify multiple opportunities for drug repurposing: Primary screen for LAN-5 cells (AID 1347100); note: potency is the fitted concentration of half-maximal effect
In short: as §2

[9] = qHTS of pediatric cancer cell lines to identify multiple opportunities for drug repurposing: Primary screen for BT-12 cells (AID 1347101); note: nearly all actives have a fitted effect of over 25% in size; note: potency is the fitted concentration of half-maximal effect
In short: as §2

[10] = qHTS of pediatric cancer cell lines to identify multiple opportunities for drug repurposing: Primary screen for Rh18 cells (AID 1347102); note: nearly all actives have a fitted effect of over 65% in size; note: potency is the fitted concentration of half-maximal effect
In short: as §2

[11] = qHTS of pediatric cancer cell lines to identify multiple opportunities for drug repurposing: Primary screen for OHS-50 cells (AID 1347103); note: nearly all actives have a fitted effect of over 40% in size; note: potency is the fitted concentration of half-maximal effect
In short: as §2

[12] = qHTS of pediatric cancer cell lines to identify multiple opportunities for drug repurposing: Primary screen for RD cells (AID 1347104); note: nearly all actives have a fitted effect of over 55% in size; note: potency is the fitted concentration of half-maximal effect
In short: as §1

[13] = qHTS of pediatric cancer cell lines to identify multiple opportunities for drug repurposing: Primary screen for MG 63 (6-TG R) cells (AID 1347105); note: nearly all actives have a fitted effect of over 50% in size; note: potency is the fitted concentration of half-maximal effect
In short: as §1

[14] = qHTS of pediatric cancer cell lines to identify multiple opportunities for drug repurposing: Primary screen for control Hh wild type fibroblast cells (AID 1347106); note: nearly all actives have a fitted effect of over 55% in size; note: potency is the fitted concentration of half-maximal effect
In short: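 Viability after 48 h compound treatment at 37C, 500-1,000 cells/well, read as ATP luminescence with CellTiter-Glo. Primary screens used 11-point (MIPE, 0.78 nM-46 µM) or 8-point (NPC, 0.59 nM-46 µM) final concentrations; follow-up screens used 11-point dilutions.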

[15] = qHTS of pediatric cancer cell lines to identify multiple opportunities for drug repurposing: Primary screen for Rh30 cells (AID 1347107); note: nearly all actives have a fitted effect of over 75% in size; note: potency is the fitted concentration of half-maximal effect
In short: as §2

[16] = qHTS of pediatric cancer cell lines to identify multiple opportunities for drug repurposing: Primary screen for Rh41 cells (AID 1347108); note: nearly all actives have a fitted effect of over 70% in size; note: potency is the fitted concentration of half-maximal effect
In short: as §1

[17] = qHTS of pediatric cancer cell lines to identify multiple opportunities for drug repurposing: Confirmatory screen for NB1643 cells (AID 1347109); note: potency is the fitted concentration of half-maximal effect; nearly all actives have a fitted effect of over 45% in size
In short: as §2

[18] = qHTS of pediatric cancer cell lines to identify multiple opportunities for drug repurposing: Confirmatory screen for A673 cells (AID 1347110);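 note: cells exposed to compound for 48 h before the viability read; nearly all actives have a fitted effect of over 65% in size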; note: potency is the fitted concentration of half-maximal effect
In short: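 Concentration-response curves came straight from titrations: 11 points (0.78 nM to 46 µM) for MIPE and several concentrations (0.59 nM to 46 µM) for NPC in primary, 11 points in follow-up. Readout: ATP luminescence at 48 h.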

[19] = qHTS of pediatric cancer cell lines to identify multiple opportunities for drug repurposing: Primary screen for NB1643 cells (AID 1347099); note: nearly all actives have a fitted effect of over 50% in size; note: potency is the fitted concentration of half-maximal effect
In short: as §1

[20] = qHTS of pediatric cancer cell lines to identify multiple opportunities for drug repurposing: Primary screen for U-2 OS cells (AID 1347096); note: nearly all actives have a fitted effect of over 50% in size
In short: as §2

Measured: Potency

CC(C)(O)Cn1c(NC(=O)c2ccc(-c3cn[nH]c3)s2)nc2cc(CN3CCOCC3)ccc21
inactive: [15]
active: [1] 0.743 µM | [2] 1.18 µM | [3] 2.35 µM | [4] 1.09 µM | [5] 0.743 µM | [6] 0.743 µM | [7] 1.71 µM | [8] 0.332 µM | [9] 3.43 µM | [10] 1.87 µM | [11] 1.22 µM | [12] 1.87 µM | [13] 3.72 µM | [14] 6.62 µM | [16] 1.18 µM | [17] 0.329 µM | [18] 1.17 µM

CNC(=O)Nc1ccc(-c2nc(N3CC4CCC(C3)O4)c3cnn(C4CCC5(CC4)OCCO5)c3n2)cc1
inactive: [19]
active: [1] 0.0296 µM | [2] 0.372 µM | [3] 0.0026 µM | [4] 0.0306 µM | [5] 0.132 µM | [6] 0.209 µM | [8] 6.62 µM | [10] 0.0935 µM | [11] 0.0217 µM | [12] 0.0526 µM | [13] 0.0118 µM | [15] 11.8 µM | [16] 0.0418 µM | [18] 1.04 µM

CC(C)c1cnn2c(NCc3ccccc3)cc(NCCCCCCN)nc12
active: [1] 16.6 µM | [2] 5.9 µM | [3] 0.662 µM | [4] 24.3 µM | [5] 20.9 µM | [6] 23.5 µM | [19] 18.7 µM | [8] 18.7 µM | [9] 27.3 µM | [11] 21.7 µM | [12] 18.7 µM | [13] 5.9 µM | [16] 7.43 µM

CCC(C(=O)O)C1CCC(C)C(C(C)C(O)C(C)C(=O)C(CC)C2OC3(C=CC(O)[C@@]4(CC[C@](C)(C5CC[C@@](O)(CC)C(C)O5)O4)O3)C(C)CC2C)O1 (stereo partly specified)
inactive: [15]
active: [1] 11.8 µM | [2] 2.35 µM | [3] 0.187 µM | [4] 0.611 µM | [5] 0.296 µM | [6] 9.35 µM | [7] 12.1 µM | [19] 1.66 µM | [8] 1.05 µM | [9] 0.385 µM | [11] 0.432 µM | [12] 4.18 µM | [13] 18.7 µM | [18] 5.85 µM

CN[C@H]1[C@@H](O)[C@@H]2O[C@@H]3O[C@H](C)CC(=O)[C@]3(O)O[C@@H]2[C@@H](NC)[C@H]1O
active: [1] 0.59 µM | [2] 0.0743 µM | [3] 0.166 µM | [4] 9.68 µM | [5] 8.33 µM | [7] 6.07 µM | [19] 1.87 µM | [8] 0.166 µM | [10] 1.18 µM | [11] 0.432 µM | [12] 0.59 µM | [13] 9.35 µM | [14] 3.72 µM | [15] 0.296 µM | [16] 1.18 µM
inactive: [18]

O=C1NC(=O)[C@@H](c2cn3c4c(cccc24)CCC3)[C@H]1c1c[nH]c2ccccc12
inactive: [7] | [10] | [15]
active: [1] 0.0833 µM | [2] 0.235 µM | [3] 0.0469 µM | [4] 2.17 µM | [5] 0.0469 µM | [8] 0.332 µM | [9] 2.17 µM | [11] 0.863 µM | [12] 0.235 µM | [18] 2.33 µM

CCOC(=O)N1CCN([N+]([O-])=NOc2ccc([N+](=O)[O-])cc2[N+](=O)[O-])CC1
active: [1] 8.33 µM | [2] 9.35 µM | [3] 8.33 µM | [4] 15.3 µM | [5] 5.26 µM | [6] 18.7 µM | [7] 27.1 µM | [11] 13.7 µM | [13] 18.7 µM | [16] 4.18 µM
inactive: [14] | [15]

O=C(O)C[C@H](O)C[C@H](O)C=Cc1c(C2CC2)nc2ccccc2c1-c1ccc(F)cc1
active: [1] 11.8 µM | [2] 3.72 µM | [3] 4.69 µM | [4] 15.3 µM | [5] 20.9 µM | [6] 0.833 µM | [7] 4.82 µM | [9] 0.273 µM | [10] 4.69 µM | [11] 3.06 µM | [12] 18.7 µM | [13] 1.48 µM | [16] 4.69 µM | [18] 2.33 µM

O=C(Nc1cc2cc[nH]c2cn1)c1ccccc1
active: [1] 14.8 µM | [2] 7.43 µM | [3] 11.8 µM | [4] 7.69 µM | [5] 13.2 µM | [6] 11.8 µM | [7] 19.2 µM | [19] 14.8 µM | [8] 14.8 µM | [9] 6.85 µM | [10] 11.8 µM | [11] 10.9 µM | [12] 14.8 µM | [13] 14.8 µM | [16] 18.7 µM | [18] 1.65 µM

CC(=O)O[C@]1(C(C)=O)CC[C@H]2[C@@H]3C=C(C)C4=CC(=O)CC[C@]4(C)[C@@H]3CC[C@@]21C
inactive: [15]
active: [1] 14.8 µM | [2] 2.35 µM | [3] 2.09 µM | [4] 4.32 µM | [5] 2.35 µM | [6] 11.8 µM | [7] 3.04 µM | [19] 2.64 µM | [8] 5.9 µM | [10] 13.2 µM

COc1cc(C=CC(=O)CC(=O)C=Cc2ccc(O)c(OC)c2)ccc1O
active: [1] 30.3 µM | [2] 6.79 µM | [3] 5.4 µM | [4] 31.4 µM | [5] 38.2 µM | [6] 30.3 µM | [19] 12.1 µM | [9] 44.4 µM | [10] 38.2 µM | [11] 39.5 µM | [18] 10.7 µM

COC1=C(OC)C(=O)C(CC=C(C)CCC=C(C)CCC=C(C)CCC=C(C)CCC=C(C)CCC=C(C)CCC=C(C)CCC=C(C)CCC=C(C)CCC=C(C)C)=C(C)C1=O
not listed: [9] | [17] | [18] | [20]
inactive: all other assays above

COc1cccc2c1C(=O)c1c(O)c3c(c(O)c1C2=O)C[C@@](O)(C(=O)CO)C[C@@H]3O[C@H]1C[C@H](N)[C@@H](O)[C@H](C)O1
active: [1] 0.264 µM | [2] 0.372 µM | [3] 0.235 µM | [4] 0.193 µM | [5] 0.118 µM | [6] 2.35 µM | [7] 0.429 µM | [19] 0.662 µM | [8] 0.118 µM | [9] 0.685 µM | [10] 0.469 µM | [11] 0.611 µM | [13] 1.48 µM | [16] 0.662 µM | [17] 0.165 µM | [18] 0.293 µM
inactive: [15]

O=C(CN1C(=O)C2(CCCC2)NC[C@H]1c1cc(F)cc(F)c1)Nc1ccc2c(c1)C[C@@]1(C2)C(=O)Nc2ncccc21
not listed: [8] | [13] | [17] | [18] | [20]
inactive: all other assays above

Cc1nc(NC(=O)N2CCC[C@@H]2C(N)=O)sc1-c1ccnc(C(C)(C)C(F)(F)F)c1
inactive: [20]
active: [1] 5.9 µM | [2] 9.35 µM | [3] 0.059 µM | [5] 1.48 µM | [8] 5.9 µM | [10] 3.72 µM | [11] 0.485 µM | [12] 0.372 µM | [13] 1.18 µM | [18] 16.5 µM

Cn1cc(C2=C(c3c4n(c5ccccc35)CCC(CN)C4)C(=O)NC2=O)c2ccccc21 (stereo unspecified)
inactive: [14]
active: [1] 14.8 µM | [2] 5.9 µM | [4] 27.3 µM | [5] 18.7 µM | [6] 18.7 µM | [7] 24.1 µM | [19] 26.4 µM | [8] 26.4 µM | [9] 27.3 µM | [11] 24.3 µM | [12] 29.6 µM | [16] 23.5 µM

Cc1cc(Nc2ncc3c(n2)N(C)C(=O)N(c2cc(NC(=O)c4cccc(C(F)(F)F)c4)ccc2C)C3)n(C)n1
active: [1] 0.296 µM | [2] 0.372 µM | [3] 0.209 µM | [5] 0.743 µM | [6] 0.372 µM | [7] 0.607 µM | [19] 0.209 µM | [8] 0.935 µM | [10] 0.59 µM | [11] 0.217 µM | [12] 0.418 µM | [13] 0.59 µM | [14] 0.743 µM | [16] 0.743 µM | [18] 0.414 µM
